Legend:
Experiment in all cases: PBM binding z-score (relative to random genomic background probes); higher = stronger binding; sequences stand for … in GC…GCGATTGACAGCGTAGAATGAAGG
[1] = test system: FXR:RXRa (NR concentration 270 nM, RXRa partner concentration 90 nM)
In short: (§1)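 Probes were double-stranded and carried 34-nt variable regions with direct-repeat seeds, single-nucleotide variants, half-site ablations and random human genomic background sequences, printed on custom Agilent 4×180K protein-binding microarrays. Arrays were incubated 1 h with ligand-free nuclear receptor dimers in PBS pH 7.4, 2% milk, 0.02% Triton X-100, 1 mM DTT, 0.2 mg/mL BSA and 0.4 mg/ml salmon testes DNA. Antibodies against each partner (one per run) detected binding, and scanned fluorescence was regression-normalized. Binding z-scores use the random background probes as reference.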

[2] = test system: LXRa:RXRa (NR concentration 270 nM, RXRa partner concentration 90 nM)
In short: as §1

[3] = test system: LXRa homodimer (NR concentration 270 nM)
In short: as §1

[4] = test system: LXRb:RXRa (NR concentration 270 nM, RXRa partner concentration 90 nM)
In short: as §1

[5] = test system: LXRb homodimer (NR concentration 270 nM)
In short: as §1

[6] = test system: PPARa:RXRa (NR concentration 270 nM, RXRa partner concentration 90 nM)
In short: as §1

[7] = test system: PPARg:RXRa (NR concentration 180 nM, RXRa partner concentration 90 nM)
In short: as §1

[8] = test system: PPARg:RXRa 270nM:90nM, anti-RXR (NR concentration 270 nM, RXRa partner concentration 90 nM)
In short: as §1

[9] = test system: PPARg:RXRa 30nM:10nM, anti-RXR (NR concentration 30 nM, RXRa partner concentration 10 nM)
In short: as §1

[10] = test system: PPARg:RXRa 90nM:30nM, anti-RXR (NR concentration 90 nM, RXRa partner concentration 30 nM)
In short: as §1

[11] = test system: PPARg:RXRa DBDmut IVT, anti-RXR (DBD mutation: RXRa K156A/R161A, NR concentration 270 nM, RXRa partner concentration 90 nM)
In short: as §1

[12] = test system: PPARg:RXRa IVT, anti-PPARg (NR concentration 270 nM, RXRa partner concentration 90 nM)
In short: as §1

[13] = test system: PPARg DBDmut:RXRa IVT, anti-PPARg (DBD mutation: PPARg1 K132A/R137A, NR concentration 270 nM, RXRa partner concentration 90 nM)
In short: as §1

[14] = test system: PPARg DBDmut IVT, anti-PPARg (DBD mutation: PPARg1 K132A/R137A, NR concentration 270 nM)
In short: as §1

[15] = test system: PPARg homodimer (NR concentration 180 nM)
In short: as §1

[16] = test system: PXR:RXRa (NR concentration 270 nM, RXRa partner concentration 90 nM)
In short: as §1

[17] = test system: PXR homodimer (NR concentration 270 nM)
In short: as §1

[18] = test system: RARa:RXR (NR concentration 270 nM, RXRa partner concentration 90 nM)
In short: as §1

[19] = test system: RARa homodimer (NR concentration 270 nM)
In short: as §1

[20] = test system: RARb:RXRa (NR concentration 270 nM, RXRa partner concentration 90 nM)
In short: as §1

| Sequence | PBM binding z-score [1] | PBM binding z-score [2] | PBM binding z-score [3] | PBM binding z-score [4] | PBM binding z-score [5] | PBM binding z-score [6] | PBM binding z-score [7] | PBM binding z-score [8] | PBM binding z-score [9] | PBM binding z-score [10] | PBM binding z-score [11] | PBM binding z-score [12] | PBM binding z-score [13] | PBM binding z-score [14] | PBM binding z-score [15] | PBM binding z-score [16] | PBM binding z-score [17] | PBM binding z-score [18] | PBM binding z-score [19] | PBM binding z-score [20] |
| --- | --- | --- | --- | --- | --- | --- | --- | --- | --- | --- | --- | --- | --- | --- | --- | --- | --- | --- | --- | --- |
| TTACCAAGGTGAAAGGCCGTTGATGCACGCCTTG | 0.494 | 0.431 | -0.517 | 0.397 | -0.951 | 2.49 | 3.77 | 4.98 | 2.95 | 4.9 | 1.83 | 3.1 | 1.11 | -0.0172 | 1.5 | 0.172 | -0.516 | 1.1 | -0.123 | 1.66 |
| CCTAGCAGGCAAGGGTCACTCAAGCATTTCGCTT | 2.9 | 2.67 | -0.242 | 2.45 | -0.627 | 3.8 | 1.77 | 3.27 | 0.737 | 2.48 | 0.337 | 0.835 | -1.27 | -1.7 | 1.35 | 2.99 | -0.946 | 3.86 | -0.178 | 3.31 |
| TCTCGGCGGACACGAAGGTCAGAGCTTTCCAGAG | 0.592 | 0.668 | 0.198 | 0.454 | -1.37 | 1.5 | 0.0295 | 1.04 | 1.16 | 1.08 | 0.413 | 0.291 | -0.613 | -1.55 | 0.53 | 1.09 | -0.42 | 1.09 | -0.212 | 2.45 |
| ACTATTAGTAGACTTAGGGCAACCGATACGACGC | -0.142 | -0.0337 | 0.0948 | -0.377 | 0.454 | -0.25 | 1.13 | 0.419 | 0.331 | 0.394 | 0.187 | 0.601 | 0.838 | 1.02 | 0.603 | 0.0648 | 0.218 | 0.0539 | 0.917 | 0.609 |
| ATCTCTAGATAACAAGTTCAGTGAAAGAGAGGAC | 0.459 | 0.495 | 0.398 | 0.384 | 0.4 | 0.365 | 0.657 | 0.541 | 0.363 | 0.315 | -0.504 | 0.236 | 0.623 | 0.272 | 0.186 | 1.26 | 1.72 | 0.0962 | 0.589 | 1 |
| TCATATAGGTAAATGCTAGGTGAAAGGCCGATCT | 0.626 | 1.07 | 0.239 | 0.994 | 0.0512 | 1.93 | 1.81 | 3.17 | 3.62 | 3.95 | 3.92 | 2.61 | 1.09 | 0.912 | 1.13 | 0.776 | 0.428 | 1.1 | 1.3 | 0.655 |
| TCTTGTTGGTCACGGAGGTCACACACGACGGGTA | 3.76 | 3.86 | 3.29 | 3.62 | 2.2 | 4.14 | 3.58 | 4.44 | 3.5 | 4.07 | 2.92 | 4.57 | 2.15 | 2.59 | 4.65 | 5 | 2.43 | 5.34 | 3.1 | 4.17 |
| CCTAGCATGCCAATCTGGGTCACTCAAGGCTTGA | 0.636 | 1.12 | -0.371 | 0.998 | -0.652 | 3.3 | 2.23 | 2.25 | -0.035 | 1.26 | 3.67 | 4.84 | 0.133 | -0.458 | 0.737 | 0.913 | -0.249 | 1.65 | -0.219 | 1.16 |
| TGACTGAGGTTATAAGATCAGGGAACGTTGCAAA | 1.3 | 1.14 | -0.497 | 1.08 | -0.238 | 2.27 | 0.706 | 0.976 | 0.531 | 0.783 | -0.568 | 0.535 | -0.045 | -0.27 | 0.479 | 0.649 | -0.0741 | 1.25 | -0.694 | 1.15 |
| CAAACTAGGGCACAGAGGTCAAAGTCCGTGCGTA | 5.59 | 5.41 | 5.74 | 4.88 | 1.2 | 5.71 | 7.92 | 6.9 | 4.71 | 6.59 | 7.7 | 7.94 | 4.77 | 2.72 | 4.24 | 6.12 | 8.42 | 6.5 | 1.61 | 4.41 |
| GCTCGGAGGACAAGGTGAGAGCTTTGTCCGTAGA | -0.399 | -0.339 | -1.2 | -0.463 | -1.12 | -0.0348 | -0.809 | -0.0501 | -1.12 | -0.422 | -0.575 | 0.359 | -0.51 | -0.882 | -0.374 | -0.472 | -0.908 | -0.166 | -1.13 | 1.52 |
| TCTAGTTGGTCACGGAGGTAACACACGACGGGTA | 0.499 | 0.13 | -0.316 | 0.404 | 0.515 | 1.02 | 1.34 | 1.92 | 3.23 | 2.25 | 2.14 | 2.58 | 0.811 | 0.805 | 0.896 | 0.407 | 0.258 | 0.834 | 0.81 | 1.8 |
| TCATATATGTAATACAGGTGAAAGTCGGCATCTA | 0.656 | 0.799 | 0.168 | 0.857 | 0.395 | 2.14 | 2.09 | 3.12 | 3.65 | 3.4 | 2.42 | 2.27 | 1.39 | 1.75 | 0.745 | 0.801 | 0.494 | 1.41 | 0.947 | 0.42 |
| CCGACTGTGGCAAGGTTACCATAACGCACAGCCA | 0.166 | 0.546 | -0.172 | 0.46 | -0.922 | 1.07 | 1.1 | 0.984 | -0.132 | 0.352 | 1.15 | 0.507 | -0.345 | -0.505 | 0.63 | 0.176 | 0.241 | 0.594 | 0.511 | 0.885 |

From the supplement of paper PMC6555819
